Compound activity deposited in PubChem by The Scripps Research Institute Molecular Screening Center.
FBW7 act: FBW7 E3 ligase activators, primary screen, biochemical, AlphaScreen, human. F-box/WD repeat-containing protein 7 (Homo sapiens), Q969H0. AlphaScreen FBW7–phospho-cyclin E peptide binding, activator screen. normalized activity (activation), % at 26.1 µM. 650,000 tested, 0.13% active. AID 1259310, 2017; in the data active means normalized activity above about 1.9%;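 further: purified mutant Fbw7 with reduced substrate affinity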
TEAD-YAP inh: TEAD-YAP interaction inhibition, primary screen, TEAD-YAP interaction inhibitor project, luminescence, HEK-TIYL cells; TEAD-Gal4/YAP UAS-luciferase luminescence; inhibition, % at 9.12 µM; 640,000 tested, 1.4% active; in the data active means inhibition above about 32%
GPR151 activ: activators of human GPR151, primary screen, cell-based, PathHunter beta-arrestin, luminescence. PathHunter beta-arrestin GPR151 cells. AID 1508602, 2020. 650,000 tested, 1% active. activation, % at 11.2 µM; in the data active means activation above about 4.9%
Target sequence (Q8TDV0 whole entry, looked up): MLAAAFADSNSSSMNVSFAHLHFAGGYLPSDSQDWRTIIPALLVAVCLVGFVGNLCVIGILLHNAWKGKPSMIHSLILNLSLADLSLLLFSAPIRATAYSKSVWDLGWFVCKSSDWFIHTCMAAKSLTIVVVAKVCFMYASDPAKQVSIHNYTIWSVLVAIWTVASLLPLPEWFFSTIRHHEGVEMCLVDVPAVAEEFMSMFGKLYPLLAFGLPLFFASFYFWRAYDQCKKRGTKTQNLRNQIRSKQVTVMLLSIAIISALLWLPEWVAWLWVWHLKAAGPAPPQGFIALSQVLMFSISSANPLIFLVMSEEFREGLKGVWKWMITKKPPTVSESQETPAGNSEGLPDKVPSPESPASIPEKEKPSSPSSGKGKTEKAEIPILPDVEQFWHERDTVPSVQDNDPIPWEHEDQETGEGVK
MITF primary: MITF inhibitors, primary screen, biochemical, AlphaScreen, human; AlphaScreen MITF homodimerization, bead proximity signal; Microphthalmia-associated transcription factor (Homo sapiens), O75030; AID 1259374, 2018; inhibition, % at 2.6 µM; 650,000 tested, 0.91% active; in the data active means inhibition above about 50%
Numbers stand for hits. Only some compounds are listed: those with a hit (about 3.5% of all), similar ones and a draw of the others.

How did OCCN1CCN(Cc2ccccc2Br)CC1 do in these assays?
FBW7 act: inactive; TEAD-YAP inh: inactive; GPR151 activ: inactive; MITF primary: inactive

What do the screens show for `C=CCOc1ccc(/C=C(\C)[N+](=O)[O-])cc1OC`?
FBW7 act: inactive; TEAD-YAP inh: 42; GPR151 activ: inactive; MITF primary: inactive

What do the screens show for `CCOc1ccc(NC(=O)CN2C(=O)C(C)N=C(c3ccccc3)c3ccccc32)cc1` (centres undefined)?
FBW7 act: inactive; TEAD-YAP inh: inactive; GPR151 activ: inactive; MITF primary: inactive

How did C=CCNC(=O)c1cn(Cc2ccccc2)cc(C(=O)N(CC)Cc2ccccc2)c1=O do in these assays?
FBW7 act: inactive; TEAD-YAP inh: inactive; GPR151 activ: inactive; MITF primary: inactive

What do the screens show for `O=c1c2ccccc2nc(/C=C\c2ccccc2F)n1-c1ccccc1F`?
FBW7 act: inactive; TEAD-YAP inh: inactive; GPR151 activ: inactive; MITF primary: inactive

How did Cc1ccc2c(=O)n(-c3cccc(Cl)c3)c(=O)[nH]c2c1 do in these assays?
FBW7 act: inactive; TEAD-YAP inh: inactive; GPR151 activ: inactive; MITF primary: inactive

Results for C=C(C)[C@H]1Cc2c(ccc3c2O[C@@H]2COc4cc(OC)c(OC)cc4[C@@H]2C3=O)O1 ?
FBW7 act: inactive; TEAD-YAP inh: 70.4; GPR151 activ: inactive; MITF primary: inactive

How did O=C(c1cc(-c2ccccc2)on1)N1CCC2(CC1)OCCO2 do in these assays?
FBW7 act: inactive; TEAD-YAP inh: inactive; GPR151 activ: inactive; MITF primary: inactive

What do the screens show for `O=C1NC(=S)NC(=O)C1=Cc1ccc(-c2ccc(C(=O)O)cc2)o1`?
FBW7 act: inactive; TEAD-YAP inh: inactive; GPR151 activ: inactive; MITF primary: 63.4

Results for Cc1cccc(N2CCN(C(=O)CCc3nc(C4=CCN(C)CC4)no3)CC2C)c1 (centres undefined) ?
FBW7 act: 4.1; TEAD-YAP inh: inactive; GPR151 activ: inactive; MITF primary: inactive

How did COc1ccc(N2CCN(C3CCCN(C(=O)Cc4c(C)noc4C)C3)CC2)cc1 (centres undefined) do in these assays?
FBW7 act: inactive; TEAD-YAP inh: inactive; GPR151 activ: inactive; MITF primary: inactive

Results for CN1C(=O)NC(=O)/C(=C\c2ccc(-c3ccccc3F)o2)C1=O ?
FBW7 act: inactive; TEAD-YAP inh: inactive; GPR151 activ: inactive; MITF primary: inactive

How did N/C(=N\[N+](=O)[O-])N/N=C/c1ccc(O)c(O)c1 do in these assays?
FBW7 act: inactive; TEAD-YAP inh: inactive; GPR151 activ: inactive; MITF primary: 87.1

What do the screens show for `Fc1ccc(CN2CCN(Cc3cccc(F)c3)CC2)cc1`?
FBW7 act: inactive; TEAD-YAP inh: inactive; GPR151 activ: inactive; MITF primary: inactive

How did CCCN(CCC)C(=O)c1ccc(N2CC3CC(C2)c2cccc(=O)n2C3)c([N+](=O)[O-])c1 (centres undefined) do in these assays?
FBW7 act: inactive; TEAD-YAP inh: inactive; GPR151 activ: inactive; MITF primary: inactive

What do the screens show for `Cc1c2oc3c(C)ccc(C(=O)N[C@@H]4C(=O)N[C@H](C(C)C)C(=O)N5CCC[C@H]5C(=O)N(C)CC(=O)N(C)[C@@H](C(C)C)C(=O)O[C@@H]4C)c3nc-2c(C(=O)N[C@@H]2C(=O)N[C@H](C(C)C)C(=O)N3CC(=O)C[C@H]3C(=O)N(C)CC(=O)N(C)[C@@H](C(C)C)C(=O)O[C@@H]2C)c(N)c1=O`?
FBW7 act: inactive; TEAD-YAP inh: 95; GPR151 activ: inactive; MITF primary: inactive

What do the screens show for `CN(C)c1ccc(-c2cc[n+](C)cc2)cc1`?
FBW7 act: inactive; TEAD-YAP inh: 56; GPR151 activ: inactive; MITF primary: inactive

How did CC1=[N+](C)c2c(ccc3ccccc23)C1(C)C do in these assays?
FBW7 act: inactive; TEAD-YAP inh: 59.8; GPR151 activ: inactive; MITF primary: inactive

Results for O=C1NC(=S)N(c2ccc(Cl)cc2)C(=O)/C1=C/c1ccco1 ?
FBW7 act: inactive; TEAD-YAP inh: inactive; GPR151 activ: inactive; MITF primary: inactive

How did O=c1c2ccccc2nc(/C=C/c2ccc([N+](=O)[O-])o2)n1-c1cccc(O)c1 do in these assays?
FBW7 act: inactive; TEAD-YAP inh: 34.3; GPR151 activ: inactive; MITF primary: inactive

What do the screens show for `Cc1cc(/C=C2\C(=O)NC(=O)N(Cc3ccco3)C2=O)c(C)n1-c1ccc(O)cc1`?
FBW7 act: inactive; TEAD-YAP inh: inactive; GPR151 activ: inactive; MITF primary: 57.7

Results for CC1CCC(C(C)C)C(OC(=O)Cn2c(COc3ccccc3)[n+](C)c3ccccc32)C1 (centres undefined) ?
FBW7 act: inactive; TEAD-YAP inh: 37; GPR151 activ: inactive; MITF primary: inactive

Results for N#Cc1ccc(C2NCc3ccccc3-n3cccc32)cc1 (centres undefined) ?
FBW7 act: inactive; TEAD-YAP inh: inactive; GPR151 activ: inactive; MITF primary: inactive

Results for CCOc1ccc(OP2(=O)NC(=O)C=C(C)N2)cc1 (centres undefined) ?
FBW7 act: inactive; TEAD-YAP inh: inactive; GPR151 activ: inactive; MITF primary: inactive
